Source: PubChem BioAssay (Tox21)
Records with an inconclusive call do not appear. A number with no mark means an inactive call. Calls of active or inactive are those of the source. Calls come from the whole dose curve.

assay: qHTS assay to identify small molecule agonists of the NFkB signaling pathway - cell viability counter screen (AID 1159515); details: NFkB-bla ME-180 viability, CellTiter-Glo luminescence, 5 h; series mostly up to 61 µM; activity, negative = cytotoxic: at the top concentration; note: nearly all actives have a fitted effect of over 55% in size
Source text: National Center for Advancing Translational Sciences [NCATS]
NIH Chemical Genomics Center [NCGC]
U.S. Environmental Protection Agency [EPA]
National Institutes of Environmental Health Sciences [NIEHS]
National Toxicology Program [NTP]
U.S. Food and Drug Administration [FDA]
Transcription factors and their stimulated target gene expression play pivotal roles across many cellular processes including responses to environmental stimuli. Proper regulation of associated pathways is critical to maintain cell health and function. Constitutive activation of transcription factor pathways has been implicated in tumors as it may block cellular functions such as apoptosis and lead to invasion and metastasis. One important transcription factor that stimulates gene expression in response to cytokines, UV radiation, and other stimuli is nuclear factor-kappa B (NFkB). To measure activation of the NFkB pathway, the CellSensor NFkB-bla ME-180 cell line (Life Technologies, Carlsbad, CA) that stably expresses beta-lactamase reporter gene under the regulation of a NF-kB response element was used. This assay allows measurement of the NFkB pathway activity induced by compounds in a ME-180 cell line. This system quantitates NF-kB activity using a FRET-based assay system where beta-lactamase expression disrupts FRET, allowing for fluorescent measurement of activity. This cell line has been used to screen the Tox21 10K compound library and to identify compounds that induce the NFkB pathway activity. The cytotoxicity of the Tox21 compound library against the NFkB-bla ME-180 cell line was tested in parallel by measuring cell viability using the CellTiter-Glo assay in the same wells.
Tox21 Assay Protocol Summary:
NFkB-bla ME-180 cells were dispensed at 2,000 cells/6 uL of assay medium per well into black wall/clear-bottom 1536-well plates using a Multidrop Combi (ThermoFisher Scientific, Waltham, MA) dispenser. After the assay plates were incubated at 37 C and 5% CO2 for an overnight, 23 nL of compounds dissolved in DMSO, positive controls or DMSO only was transferred to the assay plate by a Pintool station (Kalypsys, San Diego, CA). The assay plates were incubated at 37 C and 5% CO2 for 5 hr. One uL of LiveBLAzer B/G FRET substrate (Life Technologies) was added using a Flying Reagent Dispenser (Aurora Discovery, San Diego, CA) and the plates were incubated at room temperature for 1.5 hr. Fluorescence intensity (405 nm excitation, 460 nm and 530 nm emissions) was measured using an Envision plate reader (PerkinElmer, Shelton, CT). For cytotoxicity, 3 ul/well of CellTiter-Glo reagent was added into the assay plates using an FRD. After 30 min incubation at room temperature, the luminescence intensity was measured using a ViewLux plate reader (PerkinElmer).
% is set by controls: 0 for no effect and ±100 for the full control effect; potency is the fitted concentration of half-maximal effect.

SMILES	activity, negative = cytotoxic	Potency
OCCCCCCCCCCCCBr	-12.8% [at 78.8 µM]	–
CCOc1nc2cccc(C(=O)OC(C)OC(=O)OC3CCCCC3)c2n1Cc1ccc(-c2ccccc2-c2nn[nH]n2)cc1 (stereo not given)	–	43.6 µM (active)
Oc1cc2ccccc2c2ccccc12	–	4.9 µM (active)
ON=C1CCCC1	9.45% [at 78.8 µM]	–
CCc1cc(Cc2cc(CC)cc(C(C)(C)C)c2O)c(O)c(C(C)(C)C)c1	–	15.5 µM (active)
CC(C)(C)C(=O)OCOC(=O)[C@@H]1N2C(=O)[C@@H](NC(=O)[C@H](N)c3ccccc3)[C@H]2SC1(C)C	4.92%	–
Oc1ccc(N=Nc2ccccc2)cc1	-2.74% [at 78.8 µM]	–
C=C(C)C(=O)OCC[N+](C)(C)C	-0.508%	–
O=C(Nc1cccc(C(F)(F)F)c1)c1cc(Br)cc(Br)c1O	–	54.9 µM (active)
CC(C)=CCOc1ccc(/C=C/C(=O)c2ccc(OCC=C(C)C)cc2OCC(=O)O)cc1	11.3%	–
C[C@H](CCC(=O)O)[C@H]1CC[C@H]2[C@@H]3CC[C@@H]4C[C@H](O)CC[C@]4(C)[C@H]3CC[C@]12C	–	49 µM (active)
N/C(=N\N=C\c1ccc(Cl)cc1)N/N=C/c1ccc(Cl)cc1	–	13.4 µM (active)
NNc1nc(-c2ccc(N)cc2)cs1	2.31%	–
CCCCCCC[N+](CC)(CC)CCCCc1ccc(Cl)cc1	-2.03%	–
O=C1c2c(O)ccc(Nc3ccc(CCO)cc3)c2C(=O)c2c([N+](=O)[O-])ccc(O)c21	-2.52%	–
S=c1[nH]c2ccccc2s1	-13.4%	–
CS(=O)(=O)CCNCc1ccc(-c2ccc3ncnc(Nc4ccc(OCc5cccc(F)c5)c(Cl)c4)c3c2)o1	–	16.9 µM (active)
O=C1C=CC(=O)N1	-2.91% [at 78.8 µM]	–
CN(C)c1ccc(SC#N)cc1	–	17.4 µM (active)
Cc1onc(-c2ccccc2Cl)c1C(=O)N[C@@H]1C(=O)N2[C@@H]1SC(C)(C)[C@@H]2C(=O)O	-17.5%	–

SMILES	activity, negative = cytotoxic	Potency
COc1ccc(CN2CCN(C(c3ccc(F)cc3)c3ccc(F)cc3)CC2)c(OC)c1OC	–	15.1 µM (active)
CNc1ccc(O)cc1	–	48.9 µM (active)
Cc1cc(CCN2CCN(c3nsc4ccccc34)CC2)cc2c1NC(=O)CC2(C)C	–	54.9 µM (active)
O=C1CCCc2c1cc1ccc3cccc4ccc2c1c34	-24.3% [at 78.8 µM]	–
O=C1CCCCCN1SSN1CCCCCC1=O	14.9%	–
[Cl][Au]([Cl])[Cl]	-6.16%	–
CC(C)CCCCCCCCCCCCCCC(=O)O	-15%	–
Nc1c2ccccc2nc2ccccc12	11.7%	–
CCN1/C(=C/C=C/c2sc3ccccc3[n+]2CC)Sc2ccccc21	-12.7% [at 28.5 µM]	–
CCCN(CCC)c1c([N+](=O)[O-])cc(C(F)(F)F)c(N)c1[N+](=O)[O-]	–	24.5 µM (active)
CCCN(CCC)C(=O)C(CCC(=O)OCCCN1CCN(CCOC(=O)Cc2c(C)n(C(=O)c3ccc(Cl)cc3)c3ccc(OC)cc23)CC1)NC(=O)c1ccccc1 (stereo not given)	–	21.3 µM (active)
C=CC(=O)OCCn1c(=O)n(CCOC(=O)C=C)c(=O)n(CCOC(=O)C=C)c1=O	-5.45%	–
CCCCN1C(=O)[C@@H]([C@H](O)C2CCCCC2)NC(=O)C12CCN(Cc1ccc(Oc3ccc(C(=O)O)cc3)cc1)CC2	11.4%	–
Cc1ccc(O)c2ncccc12	–	6.01 µM (active)
CCC(C)Nc1ccc(NC(C)CC)cc1 (stereo not given)	–	44.5 µM (active)
Oc1cccc(-c2c3nc(c(-c4cccc(O)c4)c4ccc([nH]4)c(-c4cccc(O)c4)c4nc(c(-c5cccc(O)c5)c5ccc2[nH]5)CC4)C=C3)c1	-6.58%	–
O=C(O)c1cc(O)c2c(c1)C(=O)c1cccc(O)c1C2=O	-0.168% [at 78.8 µM]	–
CCOC(=O)/C=C(C)/C=C/C=C(C)/C=C/c1c(C)cc(OC)c(C)c1C	0%	–
[O-][n+]1ccccc1SSc1cccc[n+]1[O-]	–	0.233 µM (active)
N=C1N=C(N)c2ccccc21	3.42%	–
